# Results from PubChem BioAssay (Tox21).
# A number with no mark means an inactive call. Records with an inconclusive call do not appear. Where a call stands in place of a potency, no number is given. Activity calls are given as the source filed them. Unless noted, calls come from the whole dose curve; as a rule, active = well fitted curve in the direction sought with a large enough effect in the repeat runs; inconclusive = weak or mixed curves; inactive = no such curve, though single readings can be large; an effect the other way counts as inactive or inconclusive.
# Columns and labels:
# [1] = A CellTox Green Cytotoxicity Assay to monitor cytotoxicity in HEK293 cells - 32 hour (AID 1224881); note: nearly all actives have a fitted effect of over 40% in size; note: potency is the fitted concentration of half-maximal effect
# How it was run: (§1)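 Read-out: fluorescence of a cell-impermeant cyanine dye staining DNA of dead cells, proportional to cytotoxicity. HEK293, 600 cells/well with reagent, compound (23 nL DMSO) added after 5 h; reads at 0, 8, 16, 24, 32, 40 h.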
# [2] = A CellTox Green Cytotoxicity Assay to monitor cytotoxicity in HepG2 cells - 0 hour (AID 1224882); note: nearly all actives have a fitted effect of over 35% in size
# How it was run: (§2)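 HepG2, 600 cells/well premixed w/ CellTox Green; 5 h settle, 37 C/5% CO2; pintool cpd add (DMSO); 37 C, 40 h; fluorescence read at 0, 8, 16, 24, 32, 40 h.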
# [3] = A CellTox Green Cytotoxicity Assay to monitor cytotoxicity in HepG2 cells - 32 hour (AID 1224883); note: nearly all actives have a fitted effect of over 50% in size; note: potency is the fitted concentration of half-maximal effect
# How it was run: as §2
# [4] = qHTS RealTime-Glo MT Cell Viability Assay in HepG2 cells - 16 hour (AID 1224885); note: nearly all actives have a fitted effect of over 50% in size
# How it was run: (§3)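 Real-time, nonlytic viability: 600 HepG2 cells/well mixed with NanoLuc enzyme plus prosubstrate; 5 h settle, compound (DMSO) added by pintool; luminescence monitored over 40 h at 37 C.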
# [5] = qHTS RealTime-Glo MT Cell Viability Assay in HEK293 cells - 24 hour (AID 1224886); note: nearly all actives have a fitted effect of over 50% in size; note: potency is the fitted concentration of half-maximal effect
# How it was run: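 Cells + reagent dispensed (600 cells/well, HEK293) → 5 h at 37 C/5% CO2 → 23 nL compound in DMSO pinned → 40 h at 37 C → luminescence read at 0, 8, 16, 24, 32, 40 h.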
# [6] = qHTS RealTime-Glo MT Cell Viability Assay in HEK293 cells - 8 hour (AID 1224887); note: nearly all actives have a fitted effect of over 50% in size; note: potency is the fitted concentration of half-maximal effect
# How it was run: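 Luminescence readout at each listed time point; HEK293, 600 cells/well, RealTime-Glo MT reagent added with cells; compounds pinned (23 nL in DMSO) after 5 h at 37 C; continuous culture at 37 C.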
# [7] = qHTS RealTime-Glo MT Cell Viability Assay in HepG2 cells - 0 hour (AID 1224889); note: nearly all actives have a fitted effect of over 50% in size
# How it was run: as §3
# [8] = A CellTox Green Cytotoxicity Assay to monitor cytotoxicity in HepG2 cells - 8 hour (AID 1224890); note: nearly all actives have a fitted effect of over 45% in size
# How it was run: as §2
# [9] = qHTS assay to identify small molecule antagonists of the estrogen receptor alpha (ER-alpha) signaling pathway using the BG1 cell line in the presence of 0.1 nM 17-beta-estradiol - cell viability counter screen (AID 1259241); note: nearly all actives have a fitted effect of over 40% in size; note: potency is the fitted concentration of half-maximal effect
# How it was run: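 Cells were plated and left 24 hr, compounds in DMSO were pinned in, 17beta-estradiol was added to 0.1 nM final, and after 22 hr CellTiter-Fluor reagent was added for 30 min before fluorescence was read.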
# [10] = qHTS assay to identify small molecule antagonists of the androgen receptor (AR) signaling pathway using the MDA cell line in the presence of 0.5 nM R1881 - cell viability counter screen (AID 1259242); note: nearly all actives have a fitted effect of over 45% in size; note: potency is the fitted concentration of half-maximal effect
# How it was run: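 Live-cell protease fluorescence, CellTiter-Fluor, 30 min at 37C. Cells: MDA-kb2, 3,000/well, preincubated 5 hr. Compounds plus 0.5 nM R1881 final, 16 hr, 37C, 0% CO2.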
# [11] = target: Estrogen receptor (Homo sapiens) (UniProt P03372); experiment: qHTS assay to identify small molecule antagonists of the estrogen receptor alpha (ER-alpha) signaling pathway using the BG1 cell line in the presence of 0.1 nM 17-beta-estradiol (AID 1259244); note: nearly all actives have a fitted effect of over 50% in size; note: potency is the fitted concentration of half-maximal effect
# How it was run: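 Luminescence after ONE-Glo (30 min, room temperature) measured ERE-luciferase activity in VM7Luc4E2 cells treated 22 h with compound and 0.1 nM final 17beta-estradiol as stimulator.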
# [12] = qHTS assay to identify small molecule HDAC inhibitors (AID 1259364);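 note: wild-type HCT-116 cells with endogenous class I/II HDAC activity; top concentration of the series differs between compounds; nearly all actives have a fitted effect of over 45% in size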
# How it was run: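 HCT-116 (wild type), 1,500 cells/well, overnight; compound 2 hr 37C 5% CO2; HDAC-Glo I/II reagent 30 min RT; luminescence readout.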
# [13] = qHTS assay to identify small molecule HDAC inhibitors - cell viability counter screen (AID 1259365)
# How it was run: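 Counter screen in wild-type HCT-116 cells: compounds dissolved in DMSO are pin-transferred onto overnight-plated cells and left 2hr at 37C. ATP-based CellTiter-Glo luminescence then measures viable cells.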
# [14] = qHTS assay to identify small molecule agonists of the sonic hedgehog signaling (Shh) pathway - cell viability counter screen (AID 1259366); note: nearly all actives have a fitted effect of over 50% in size
# How it was run: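 Cells are plated at 2,000 per well and left 4hr at 37C, 5% CO2 before compound addition. After 23hr of treatment, CellTiter-Fluor reagent is added for 1hr at 37C and fluorescence is measured.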
# [15] = qHTS assay to identify small molecule antagonists of the sonic hedgehog signaling (Shh) pathway - cell viability counter screen (AID 1259367); note: nearly all actives have a fitted effect of over 55% in size
# How it was run: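 Cytotoxicity was assessed in parallel with Shh reporter activity by measuring live-cell protease fluorescence (CellTiter-Fluor) in NIH/3T3 cells stably carrying Gli1-Luc, treated with compound under conditioned medium stimulation for 23 hr plus 1 hr reagent incubation.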
# [16] = qHTS assay to identify small molecule agonists of the sonic hedgehog signaling (Shh) pathway (AID 1259368; calls by dose curve;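 note: NIH/3T3-derived 3T3Gli1-Luc cells carrying a stable Gli1-driven firefly luciferase reporter; series mostly up to about 92 µM; nearly all actives have a fitted effect of over 15% in size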)
# How it was run: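 Read-out: firefly luciferase luminescence from a Gli1 response element reporter stably integrated in NIH/3T3-derived 3T3Gli1-Luc cells, measured 30 min at room temperature after reagent addition. Compound exposure lasted 24 hr at 37 C, 5% CO2.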
# [17] = A CellTox Green Cytotoxicity Assay to monitor cytotoxicity in HEK293 cells - 16 hour (AID 1224888); note: nearly all actives have a fitted effect of over 35% in size; note: potency is the fitted concentration of half-maximal effect
# How it was run: as §1
# [18] = target: Androgen receptor (Homo sapiens) (UniProt P10275); experiment: qHTS assay to identify small molecule antagonists of the androgen receptor (AR) signaling pathway using the MDA cell line in the presence of 0.5 nM R1881 (AID 1259243); note: nearly all actives have a fitted effect of over 50% in size; note: potency is the fitted concentration of half-maximal effect
# How it was run: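 MDA-kb2, MMTV-luc (AR/GR elements); 3,000 cells/well; cpd + 0.5 nM R1881 final; 16 hr 37C, 0% CO2; ONE-Glo 30 min RT; luminescence.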
# [19] = qHTS assay to identify small molecule phospholipidosis (PLD) inducers (AID 1259344; active = well fitted curve in the direction sought with a large enough effect; an effect the other way counts as inactive or inconclusive)
# How it was run: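 Cells (HepG2, 900 per well) attach for 4 h, receive LipidTOX Red and compound together, incubate 24 h at 37 C, are fixed 30 min with paraformaldehyde/Hoechst, then imaged at one site per well.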
# [20] = A CellTox Green Cytotoxicity Assay to monitor cytotoxicity in HEK293 cells - 8 hour (AID 1224884); note: nearly all actives have a fitted effect of over 35% in size
# How it was run: as §1
# Sequence of Estrogen receptor (Homo sapiens) (P03372 whole entry, looked up): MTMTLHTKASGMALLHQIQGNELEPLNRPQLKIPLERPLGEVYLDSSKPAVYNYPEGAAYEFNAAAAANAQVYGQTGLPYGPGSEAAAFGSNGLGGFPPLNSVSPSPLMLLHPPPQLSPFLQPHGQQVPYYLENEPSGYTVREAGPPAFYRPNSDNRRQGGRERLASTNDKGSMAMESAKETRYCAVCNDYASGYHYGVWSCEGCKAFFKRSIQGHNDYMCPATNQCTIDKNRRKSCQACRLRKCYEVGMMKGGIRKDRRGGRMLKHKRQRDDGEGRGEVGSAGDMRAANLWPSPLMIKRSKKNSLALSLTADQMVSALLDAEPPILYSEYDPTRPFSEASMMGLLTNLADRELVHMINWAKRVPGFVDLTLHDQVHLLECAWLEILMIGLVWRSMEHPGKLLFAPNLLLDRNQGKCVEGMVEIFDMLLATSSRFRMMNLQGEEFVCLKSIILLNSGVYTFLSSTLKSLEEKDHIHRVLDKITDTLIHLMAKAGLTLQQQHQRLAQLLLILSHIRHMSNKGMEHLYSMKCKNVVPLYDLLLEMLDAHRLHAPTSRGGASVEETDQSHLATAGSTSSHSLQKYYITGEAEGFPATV
# Sequence of Androgen receptor (Homo sapiens) (P10275 whole entry, looked up): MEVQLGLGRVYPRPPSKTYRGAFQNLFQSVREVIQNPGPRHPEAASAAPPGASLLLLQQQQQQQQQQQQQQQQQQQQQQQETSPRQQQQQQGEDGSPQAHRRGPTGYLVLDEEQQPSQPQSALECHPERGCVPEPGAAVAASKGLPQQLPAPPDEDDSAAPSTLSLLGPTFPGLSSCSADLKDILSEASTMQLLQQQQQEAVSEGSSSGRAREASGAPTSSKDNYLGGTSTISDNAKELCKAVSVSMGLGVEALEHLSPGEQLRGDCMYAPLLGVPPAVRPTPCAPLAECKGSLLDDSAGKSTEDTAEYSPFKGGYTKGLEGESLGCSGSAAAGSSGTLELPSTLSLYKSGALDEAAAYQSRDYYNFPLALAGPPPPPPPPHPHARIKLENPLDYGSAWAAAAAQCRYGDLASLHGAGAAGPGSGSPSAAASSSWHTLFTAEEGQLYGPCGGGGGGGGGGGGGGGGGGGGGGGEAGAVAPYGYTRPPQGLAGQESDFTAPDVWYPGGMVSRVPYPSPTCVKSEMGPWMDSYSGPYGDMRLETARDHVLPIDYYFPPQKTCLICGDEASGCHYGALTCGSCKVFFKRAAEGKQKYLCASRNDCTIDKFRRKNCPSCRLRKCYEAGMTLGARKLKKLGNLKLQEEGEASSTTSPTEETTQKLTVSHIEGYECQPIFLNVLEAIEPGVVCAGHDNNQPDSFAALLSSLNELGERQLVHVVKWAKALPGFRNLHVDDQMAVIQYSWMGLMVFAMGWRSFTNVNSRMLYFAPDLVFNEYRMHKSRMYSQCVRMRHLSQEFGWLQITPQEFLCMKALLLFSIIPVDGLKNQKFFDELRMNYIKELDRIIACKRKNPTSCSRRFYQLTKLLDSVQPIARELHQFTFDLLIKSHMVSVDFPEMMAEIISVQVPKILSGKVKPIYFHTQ
Compound,Potency [1],Potency [2],Potency [3],Potency [4],Potency [5],Potency [6],Potency [7],Potency [8],Potency [9],Potency [10],Potency [11],Potency [12],Potency [13],Potency [14],Potency [15],Potency [16],Potency [17],Potency [18],outcome [19],Potency [20]
CC(Cl)C(Cl)Cl (configuration not stated),48.2 µM (active),inactive,inactive,inactive,inactive,inactive,inactive,inactive,inactive,inactive,inactive,inactive,inactive,inactive,inactive,inactive,–,–,–,–
CCCCC/C(=C\c1ccccc1)CO,43.1 µM (active),inactive,inactive,inactive,inactive,–,inactive,inactive,inactive,inactive,–,inactive,inactive,inactive,inactive,inactive,48.4 µM (active),–,–,–
CC(C)(C)CC(C)(C)c1ccc(OCCO)cc1,54.6 µM (active),inactive,inactive,inactive,5.46 µM (active),7.72 µM (active),–,inactive,54.2 µM (active),48.3 µM (active),10.8 µM (active),inactive,inactive,–,–,inactive,–,6.82 µM (active),inactive,–
CC(=O)Nc1ccc(N)cc1,inactive,inactive,inactive,inactive,inactive,inactive,–,–,inactive,inactive,inactive,inactive,inactive,inactive,inactive,inactive,inactive,inactive,–,–
Cc1ccc(S)cc1,inactive,inactive,17.4 µM (active),inactive,inactive,inactive,inactive,inactive,inactive,inactive,inactive,inactive,inactive,inactive,inactive,inactive,inactive,–,–,–
O=C(CCCCCCC(=O)Nc1ccccc1)NO,inactive,inactive,2.68 µM (active),–,2.39 µM (active),–,inactive,–,inactive,inactive,3.35 µM (active),–,–,–,–,inactive,inactive,–,inactive,inactive
CC(=O)N(c1onc(C)c1C)S(=O)(=O)c1ccc(N)cc1,inactive,inactive,inactive,inactive,inactive,inactive,inactive,–,inactive,inactive,inactive,inactive,inactive,inactive,inactive,inactive,inactive,–,–,–
CCCCCCCCCCOS(=O)(=O)O,inactive,inactive,inactive,inactive,inactive,inactive,inactive,inactive,inactive,inactive,inactive,inactive,inactive,inactive,inactive,–,–,–,–,–
